From PubChem BioAssay (NCI)
This is part of a sample that, as a whole, favours compounds with a hit. Of some 79,000 tested, about 15% had one in any assay. Active and inactive are the calls of the source. No stated cut-off is given here; in the data, active means growth inhibition above about 70%; inactive means the rest.

Experiments:
[1] = NCI Yeast Anticancer Drug Screen. Data for the rad52 strain (AID 147);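 further: 0% = growth of vehicle-treated control cultures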; details: S. cerevisiae rad52 mutant growth inhibition, stronger effect = higher value
Procedure, shortened: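 Measured: yeast growth inhibition. System: strain with a defined DNA damage repair alteration. Reference: vehicle-treated control cultures.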

[2] = NCI Yeast Anticancer Drug Screen. Data for the wt1 strain (AID 149);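 further: 0% = growth of vehicle-treated wt1 cultures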; details: S. cerevisiae wt1 strain (SPY 50644) growth inhibition, stronger effect = higher value
Procedure, shortened: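 Vehicle-normalised growth inhibition; strain wt1; compound exposure.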

[3] = NCI Yeast Anticancer Drug Screen. Data for the mgt1 strain (AID 153); details: S. cerevisiae mgt1 mutant growth inhibition, stronger effect = higher value
Procedure, shortened: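 After exposure of the mgt1 yeast mutant to compound, growth was measured and reported as inhibition compared with vehicle controls.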

[4] = NCI Yeast Anticancer Drug Screen. Data for the rad50 strain (AID 155);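 further: 0% = growth of vehicle-only cultures of the same strain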; details: S. cerevisiae rad50 strain growth inhibition, stronger effect = higher value
Procedure, shortened: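 A DNA repair-deficient yeast mutant serves as the test organism; compound-induced growth inhibition is calculated against vehicle-treated cells.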

[5] = NCI Yeast Anticancer Drug Screen. Data for the mec2-1 strain (AID 157); details: S. cerevisiae mec2-1 strain, stronger effect = higher value
Procedure, shortened: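 Test agents were screened against the mec2-1 yeast strain, with defined DNA repair or cell cycle alteration. Growth was scored as inhibition against vehicle-only controls.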

[6] = NCI Yeast Anticancer Drug Screen. Data for the rad14 strain (AID 159);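 further: 0% = growth of vehicle-treated control cultures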; details: S. cerevisiae rad14 strain growth inhibition, stronger effect = higher value
Procedure, shortened: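 Vehicle-treated cultures served as the baseline for growth inhibition of a DNA repair-mutant yeast strain exposed to each compound.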

[7] = NCI Yeast Anticancer Drug Screen. Data for the sgs1 mgt1 strain (AID 161);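 further: 0% = growth of cultures given vehicle only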; details: S. cerevisiae sgs1 mgt1 strain, stronger effect = higher value
Procedure, shortened: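 Test agents were incubated with a DNA-repair-mutant yeast strain. Growth was then read and compared against vehicle-treated controls.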

[8] = NCI Yeast Anticancer Drug Screen. Data for the CLN2oe strain (AID 163);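 further: 0% = growth of vehicle-only control cultures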; details: S. cerevisiae CLN2oe strain, stronger effect = higher value
Procedure, shortened: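 Here, growth inhibition in a cell-cycle-altered yeast strain after compound exposure was quantified against vehicle control growth.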

[9] = NCI Yeast Anticancer Drug Screen. Data for the cln2 rad14 strain (AID 165);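 further: 0% = growth equal to vehicle treated cultures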; details: S. cerevisiae cln2 rad14 strain, stronger effect = higher value
Procedure, shortened: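 Growth of compound-exposed yeast (cln2 rad14 genotype) measured and expressed as inhibition relative to vehicle.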

[10] = NCI Yeast Anticancer Drug Screen. Data for the bub3 strain (AID 167); details: S. cerevisiae bub3 mutant strain, stronger effect = higher value
Procedure, shortened: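 Inhibition values come from growth of compound-treated mutant yeast normalised to vehicle-treated controls.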

[11] = NCI Yeast Anticancer Drug Screen. Data for the wt2 strain (AID 169);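 further: 0% = growth of vehicle-treated yeast cultures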; details: S. cerevisiae wt2 strain growth inhibition, stronger effect = higher value
Procedure, shortened: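 Genetically defined yeast strains from a DNA-repair/cell-cycle panel were used. Compound-exposed yeast growth was measured, and the inhibition was calculated relative to vehicle treatment.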

[12] = NCI Yeast Anticancer Drug Screen. Data for the mlh1 strain (AID 171);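 further: 0% = growth of vehicle-treated control cultures of the same strain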; details: S. cerevisiae mlh1 strain growth inhibition, stronger effect = higher value
Procedure, shortened: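 Here the genetically defined yeast mutant is grown with each compound, and the extent to which its growth falls below that of vehicle-exposed cells is reported.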

[13] = NCI Yeast Anticancer Drug Screen. Data for the sgs1 strain (AID 173);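 further: 0% = growth of vehicle-only control cultures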; details: S. cerevisiae sgs1 mutant, stronger effect = higher value
Procedure, shortened: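 Relative growth inhibition, referenced to vehicle, was determined in a yeast strain with a defined alteration affecting DNA damage repair or cell cycle control after compound exposure.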

[14] = NCI Yeast Anticancer Drug Screen. Data for the mlh1 rad18 strain (AID 175); details: S. cerevisiae mlh1 rad18 strain growth inhibition, stronger effect = higher value
Procedure, shortened: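 In this whole-cell yeast screen, a strain with altered DNA damage repair is challenged with compound, and its growth is measured against matched vehicle-treated controls.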

[15] = NCI Yeast Anticancer Drug Screen. Data for the rad18 strain (AID 177); details: S. cerevisiae rad18 mutant growth inhibition, stronger effect = higher value
Procedure, shortened: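 Screen uses a yeast strain with a defined lesion in DNA damage repair; compound effect is read as loss of growth compared to untreated vehicle cultures.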

[16] = at 5.0 µM (retest, dose inferred, filed as 0.5)
[17] = at 50.0 µM (retest, dose inferred, filed as 5.0)

Measured: growth inhibition

COc1ccc(Br)c(C(=O)Sc2nnnn2-c2cccc(Cl)c2)c1
inactive: [1]; at 1.2 µM 23% | [1]; at 3.7 µM 29% | [1]; at 11.0 µM 24% | [1]; at 33.0 µM 43% | [2]; at 1.2 µM 5% | [2]; at 3.7 µM 17% | [2]; at 11.0 µM 22% | [2]; at 33.0 µM 33% | [3]; at 1.2 µM -10% | [3]; at 3.7 µM 11% | [3]; at 11.0 µM 16% | [3]; at 33.0 µM 30% | [4]; at 1.2 µM 2% | [4]; at 3.7 µM 21% | [4]; [16] 42% | [4]; at 11.0 µM 6% | [4]; at 33.0 µM 42% | [5]; at 1.2 µM 13% | [5]; at 3.7 µM -9% | [5]; [16] 40% | [5]; at 11.0 µM -14% | [5]; at 33.0 µM 12% | [6]; at 1.2 µM -8% | [6]; at 3.7 µM -5% | [6]; at 11.0 µM -30% | [6]; at 33.0 µM -16% | [7]; [16] -19% | [8]; at 1.2 µM 6% | [8]; at 3.7 µM 3% | [8]; at 11.0 µM 3% | [8]; at 33.0 µM 5% | [9]; [16] 58% | [10]; at 1.2 µM 13% | [10]; at 3.7 µM 11% | [10]; [16] 23% | [10]; at 11.0 µM -22% | [10]; at 33.0 µM 8% | [11]; at 1.2 µM -11% | [11]; at 3.7 µM -15% | [11]; at 11.0 µM -35% | [11]; at 33.0 µM -8% | [12]; at 1.2 µM -14% | [12]; at 3.7 µM -21% | [12]; at 11.0 µM -25% | [12]; at 33.0 µM 3% | [13]; at 1.2 µM 2% | [13]; at 3.7 µM 2% | [13]; at 11.0 µM 11% | [13]; at 33.0 µM 49% | [14]; [16] 47% | [14]; [17] 67%
active: [1]; at 100.0 µM 96% | [2]; at 100.0 µM 93% | [3]; at 100.0 µM 95% | [4]; [17] 71% | [4]; at 50.0 µM 87.6% | [4]; at 100.0 µM 93% | [5]; [17] 72% | [5]; at 50.0 µM 88.9% | [5]; at 100.0 µM 94% | [6]; at 100.0 µM 89% | [7]; [17] 89% | [7]; at 50.0 µM 87.8% | [8]; at 100.0 µM 94% | [9]; [17] 83% | [9]; at 50.0 µM 76.2% | [10]; [17] 81% | [10]; at 50.0 µM 88.2% | [10]; at 100.0 µM 93% | [11]; at 100.0 µM 93% | [12]; at 100.0 µM 92% | [13]; at 100.0 µM 94% | [14]; at 50.0 µM 85%

N#CC(C(=O)Nc1ccccc1)C1=C(Cl)C(=O)c2ccccc2C1=O (stereo unspecified)
inactive: [1]; at 1.2 µM 7% | [1]; at 3.7 µM 57% | [2]; at 1.2 µM -23% | [2]; at 3.7 µM 12% | [3]; at 1.2 µM 23% | [3]; at 3.7 µM 6% | [4]; at 1.2 µM 4% | [4]; at 3.7 µM 38% | [4]; [16] 9% | [5]; at 1.2 µM -8% | [6]; at 1.2 µM -26% | [6]; at 3.7 µM 42% | [7]; [16] 8% | [8]; at 1.2 µM 4% | [8]; at 3.7 µM 45% | [9]; [16] 53% | [10]; at 1.2 µM -49% | [10]; at 3.7 µM -5% | [10]; [16] 62% | [11]; at 1.2 µM -3% | [11]; at 3.7 µM 26% | [12]; at 1.2 µM -3% | [12]; at 3.7 µM 41% | [13]; at 1.2 µM 8% | [13]; at 3.7 µM 41% | [14]; [16] 64% | [15]; at 1.2 µM -15% | [15]; at 3.7 µM -8%
active: [1]; at 11.0 µM 98% | [1]; at 33.0 µM 98% | [1]; at 100.0 µM 97% | [2]; at 11.0 µM 95% | [2]; at 33.0 µM 97% | [2]; at 100.0 µM 96% | [3]; at 11.0 µM 98% | [3]; at 33.0 µM 97% | [3]; at 100.0 µM 97% | [4]; at 11.0 µM 97% | [4]; at 33.0 µM 97% | [4]; [17] 98% | [4]; at 50.0 µM 91.8% | [4]; at 100.0 µM 96% | [5]; at 3.7 µM 73% | [5]; [16] 73% | [5]; at 11.0 µM 98% | [5]; at 33.0 µM 97% | [5]; [17] 99% | [5]; at 50.0 µM 93% | [5]; at 100.0 µM 96% | [6]; at 11.0 µM 98% | [6]; at 33.0 µM 97% | [6]; at 100.0 µM 95% | [7]; [17] 98% | [7]; at 50.0 µM 93.1% | [8]; at 11.0 µM 98% | [8]; at 33.0 µM 97% | [8]; at 100.0 µM 96% | [9]; [17] 98% | [9]; at 50.0 µM 91.8% | [10]; at 11.0 µM 97% | [10]; at 33.0 µM 97% | [10]; [17] 98% | [10]; at 50.0 µM 92% | [10]; at 100.0 µM 95% | [11]; at 11.0 µM 95% | [11]; at 33.0 µM 97% | [11]; at 100.0 µM 95% | [12]; at 11.0 µM 98% | [12]; at 33.0 µM 97% | [12]; at 100.0 µM 97% | [13]; at 11.0 µM 96% | [13]; at 33.0 µM 97% | [13]; at 100.0 µM 96% | [14]; [17] 98% | [14]; at 50.0 µM 91% | [15]; at 11.0 µM 90% | [15]; at 33.0 µM 98% | [15]; at 100.0 µM 97%

COc1cc(C2c3cc4c(cc3OC(Nc3ccccc3)C2C)OCO4)cc(OC)c1O (stereo unspecified)
active: [1]; at 100.0 µM 86% | [4]; at 50.0 µM 77% | [4]; at 100.0 µM 86% | [5]; [17] 78%
inactive: [1]; at 1.2 µM 1% | [1]; at 3.7 µM 2% | [1]; at 11.0 µM 0% | [1]; at 33.0 µM 2% | [2]; at 1.2 µM 1% | [2]; at 3.7 µM -1% | [2]; at 11.0 µM 2% | [2]; at 33.0 µM 0% | [2]; at 100.0 µM 30% | [3]; at 1.2 µM -1% | [3]; at 3.7 µM -3% | [3]; at 11.0 µM -3% | [3]; at 33.0 µM 15% | [3]; at 100.0 µM 38% | [4]; at 1.2 µM 2% | [4]; at 3.7 µM 2% | [4]; [16] -3% | [4]; at 11.0 µM 2% | [4]; at 33.0 µM 2% | [4]; [17] 64% | [5]; at 1.2 µM 0% | [5]; at 3.7 µM 1% | [5]; [16] -5% | [5]; at 11.0 µM 1% | [5]; at 33.0 µM 1% | [5]; at 50.0 µM 36.1% | [5]; at 100.0 µM 67% | [6]; at 1.2 µM 1% | [6]; at 3.7 µM 1% | [6]; at 11.0 µM 4% | [6]; at 33.0 µM 5% | [6]; at 100.0 µM 51% | [7]; [16] -3% | [7]; [17] 6% | [7]; at 50.0 µM 58.7% | [8]; at 1.2 µM 1% | [8]; at 3.7 µM 0% | [8]; at 11.0 µM 1% | [8]; at 33.0 µM 0% | [8]; at 100.0 µM 39% | [9]; [16] 3% | [9]; [17] 52% | [9]; at 50.0 µM 6.9% | [10]; at 1.2 µM -1% | [10]; at 3.7 µM -5% | [10]; [16] 11% | [10]; at 11.0 µM -1% | [10]; at 33.0 µM 0% | [10]; [17] 51% | [10]; at 50.0 µM 43.8% | [10]; at 100.0 µM 41% | [11]; at 1.2 µM -1% | [11]; at 3.7 µM -2% | [11]; at 11.0 µM -1% | [11]; at 33.0 µM 0% | [11]; at 100.0 µM 68%
